Compound activity from PubChem.
Only some compounds are listed: those with a hit (about 2% of all), similar ones and a draw of the others.
GalR3 antag: antagonists of human GalR3; HEK293 GalR3-CNG cAMP membrane potential fluorescence; galR3 body fused to GalR1 C-terminus; inhibition, % at 3 µM; actives 0.44% (n = 360,000); O60755; AID 651719;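 active = inhibition above the screen-wide average plus 3 SD, cut at about 13% in these data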;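 also: forskolin and galanin both at EC90 stimulate the cells; cAMP rise reported by CNG channel membrane potential dye signal; 0% = forskolin plus galanin with DMSO and 100% = forskolin alone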
Target sequence (O60755 1-299 limits assumed): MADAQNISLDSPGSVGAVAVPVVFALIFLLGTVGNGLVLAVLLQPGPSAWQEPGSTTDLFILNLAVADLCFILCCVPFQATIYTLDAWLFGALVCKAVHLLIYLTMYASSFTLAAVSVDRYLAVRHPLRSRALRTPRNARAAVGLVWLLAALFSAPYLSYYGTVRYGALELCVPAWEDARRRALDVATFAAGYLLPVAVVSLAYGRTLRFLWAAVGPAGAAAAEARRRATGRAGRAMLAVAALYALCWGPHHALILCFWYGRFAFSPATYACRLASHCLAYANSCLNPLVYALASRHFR
NR2F2 inh: NR2F2 (human) inhibition, primary screen; actives 0.7% (n = 370,000); AID 686940; inhibition, % at 8.6 µM; HEK293T NGFI-A luciferase reporter, luminescence;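 active = inhibition above a per-plate cutoff, mean inhibition of test wells between control levels plus 3 SD, cut at about 38% in these data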;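 also: cells cotransfected with COUP-TFII expression vector driving the NGFI-A reporter; 0% = median of COUP-TF2 test wells and 100% = reporter-only cells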
Jurkat NFkB inh: inhibitors of the PMA/ionomycin-induced NF-kB reporter in Jurkat cells; AID 435003; inhibition, % at 4 µM; PMA/ionomycin-induced NF-kB luciferase reporter, luminescence; actives 0.53% (n = 330,000); in the data active = inhibition above about 50%
697 NFkB inh: lowers PMA/ionomycin-induced NF-kB signal in 697 B cells. inhibition, % at 4 µM. AID 435022. 697 B-cell NF-kB luciferase reporter, 16 h. actives 0.33% (n = 330,000); in the data active = inhibition above about 35%
Gli-Sufu antag: Gli-Sufu pathway antagonism | actives 0.74% (n = 340,000) | inhibition, % at 5 µM | Sufu-KO-LIGHT fibroblasts, Gli luciferase reporter luminescence;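 active = inhibition above about 55%, limit read from the data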;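 also: 0% = DMSO-treated cells and 100% = wells with medium but no cells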
Jurkat NFkB conf: lowers PMA/ionomycin-induced NF-kB signal in Jurkat cells; actives 27% (n = 2,700); Jurkat NF-kB luciferase, 16 h; shares compounds with Jurkat NFkB inh; AID 435020; inhibition, % at 4 µM;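 active = inhibition reaching about 45% at 4 µM in either replicate, limit read from the data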;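 also: plate controls were PMA/ionomycin stimulated DMSO wells for no effect and unstimulated DMSO wells for full effect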
The depositor's hits bear a star; · = no result shown.

SMILES	GalR3 antag	NR2F2 inh	Jurkat NFkB inh	697 NFkB inh	Gli-Sufu antag	Jurkat NFkB conf
CC(C)CN(C(=O)COC(=O)c1ccc(Br)o1)c1c(N)n(Cc2ccccc2)c(=O)[nH]c1=O	-2	13	20	22	1	·
Cc1cc(C(=O)COc2cccnc2[N+](=O)[O-])c(C)n1-c1ccccc1	0	-13	65*	-7	17	18
O=C(Nc1cccc(F)c1)OCCCN1CCC2(CCC(c3ccccc3)CC2)C1 (stereo not given)	·	14	·	·	·	·
COc1cccc(NC(=O)c2ccc3c(c2)CCCC3)c1	4	-48	-153	-21	-97	-118
COc1ccc2c(c1)Sc1ccc(Cl)cc1N2	·	-14	·	·	·	·
COc1ccc(NC(=O)C2CCCN2S(=O)(=O)c2cccc3cccnc23)c(OC)c1 (stereo not given)	1	4	-11	-28	4	·
COc1ccc(S[C@]2(C(=O)N3CCN(C(C)=O)CC3)CC(=O)N(C(=O)C3CC3)[C@@H]2c2ccc(OC)cc2)cc1	·	8	·	·	·	·
CC(C)=CCC/C(C)=C/CNCC(=O)N1c2ccccc2[C@]2(C)C[C@@H]3C(=O)N(C/C=C(\C)CCC=C(C)C)CC(=O)N3[C@H]12	·	8	·	·	·	·
C=C(C)COc1ccc(-c2[nH]ncc2-c2ccc(Br)cc2)c(O)c1	2	15	59*	-22	-4	8
O=c1cc(-c2ccccc2)[nH]c2cc(Cl)ccc12	-2	7	65*	-39	14	61*
COc1cc(/C=C/c2ccc3cccc(O)c3n2)cc(OC)c1OC	-1	0	97*	-182	18	35
CCOC(=O)C(Cc1ccccc1)P(=O)(OCC)OCC (stereo not given)	·	-19	·	·	·	·
C#CCOCCOCCOCCNc1nc(N2CCN(C(=O)CCCCCCCCCCNC(=O)Cn3cc(CCCCCN)nn3)CC2)nc(N2CCN(C(=O)CCCCCCCCCCNC(=O)Cn3cc(C[C@@H](C)O)nn3)CC2)n1	·	·	8	-19	-6	·
O=C(CCc1nc(-c2ccccc2F)no1)NCCc1c[nH]c2ccccc12	·	4	·	·	·	·
COc1cc(-c2noc(CCC(N)=O)n2)cc(OC)c1OC	0	9	-24	-1	·	·
Cc1ccc(S(=O)(=O)Nc2cccc3ncccc23)s1	·	·	83*	-156	85*	21
CC1CCN(c2ccc(C(=O)O)cc2NS(=O)(=O)c2ccc(Cl)s2)CC1	·	-26	·	·	·	·
COc1ccc(Nc2cc(C)nc3ncnn23)c(OC)c1	3	0	2	12	-1	·
Cc1ccc(S(=O)(=O)Nc2ccccc2-c2ccccc2)cc1	-11	-5	59*	-50	3	50*
CCCC(=O)N1CCC[C@]2(CC[C@@H](CCC#N)O2)C1	·	6	·	·	·	·
COc1ccccc1CNC(=O)[C@H](C)NC(=O)[C@@H]1Cc2ccccc2CN1	9	-16	6	12	-3	·
Cc1cc(C)c2nc(NNC(=O)c3ccc(S(=O)(=O)N4CC(C)CC(C)C4)cc3)sc2c1 (stereo not given)	·	1	-13	-16	-10	·
CCC(=O)O/N=C(\N)c1ccc(Oc2cc(C)c(Cl)c(C)c2)c([N+](=O)[O-])c1	-6	-9	53*	-12	5	4
COc1ccc(C(=O)c2cc([N+](=O)[O-])ccc2N2CCCC2)cc1	-2	-4	47	-32	-6	·
COc1ccc2nc(C)cc(Nc3ccc(N4CCN(C)CC4)cc3)c2c1	-6	-57	74*	11	9	-26
SMILES	GalR3 antag	NR2F2 inh	Jurkat NFkB inh	697 NFkB inh	Gli-Sufu antag	Jurkat NFkB conf
CCCC(=O)Nc1nc2ccc(S(=O)(=O)N3CCCCC3)cc2s1	-2	7	52*	-49	-12	49
Cc1ccc(Cn2ccc(NC(=O)c3cc(-c4ccc(Cl)cc4)on3)n2)cc1	-6	-3	4	9	-4	·
COC(=O)c1ccc(C(=O)OC)c(NC(=O)CSc2nc(-c3ccco3)cc(C(F)(F)F)n2)c1	-1	-3	·	·	5	·
CCCC[C@@H](CCCc1ccc(F)cc1)CCC(=O)N(c1ccccc1)c1ccccc1	·	-12	·	·	·	·
O=S1(=O)C=C(Sc2nc3cc(Cl)ccc3o2)c2ccccc21	·	·	97*	-185	2	90*
COc1ccccc1/C=N/N1C(=O)C(CC(=O)Nc2ccc([N+](=O)[O-])cc2OC)SC1=Nc1cccc(C)c1C (stereo not given)	-3	13	69*	-101	·	22
c1ccc(-c2cn3c(n2)-c2ccccc2C3)cc1	-5	-33	-160	-222	-104	-147
Cc1ccc2nc(-c3ccc(NC(=O)CSc4ccccc4)cc3)[nH]c2c1	-10	-16	-153	-118	-17	-118
CCC(NC(=O)c1ccc2c(ccn2Cc2cccc(-c3ccccc3C(=O)O)c2)c1)c1ccccc1 (stereo not given)	·	-19	·	·	·	·
O=C(COc1ccc(C(=O)c2ccccc2)cc1)NCc1ccc(F)cc1	0	-33	69*	-4	-1	41
C/C(=N\NC(=O)c1ccc(Cl)cc1)c1ccccn1	-12	-2	98*	-123	80*	-1
COCCNc1cc(C)nc2cc(-c3ccc(C)cc3)nn12	-7	-13	-7	-9	-13	·
Cc1ccc(C(=O)Nc2cccc(C(=O)O)c2)cc1	-3	-25	73*	17	-133	60*
COC(=O)c1cccc(NC(=O)c2onc3c2CCCC3)c1	-4	-56	-74	-151	-91	·
CCN1CCCCC(NC(=O)c2ccc(F)cc2)C1=O (stereo not given)	·	-10	·	·	·	·
CCOC(=O)c1sc(=NC(=O)c2ccc(F)cc2)n(C)c1C	-3	1	-154	-198	-99	-121
CCCCOc1ccc(C2=CSC3=NCCN23)cc1[N+](=O)[O-]	-7	-2	-20	-17	27	·
COc1cc(C(=O)Nc2ccc3c(c2)Cc2ccccc2-3)cc(OC)c1OC	-6	9	54*	-16	14	35
CC(C)N1CCCCC(NC(=O)Cc2ccccc2)C1=O (stereo not given)	·	16	·	·	·	·
Cc1ccc(C(=O)CSc2nnc(-c3ccccn3)n2-c2ccccc2)cc1	·	-24	·	·	·	·
O=C(Cc1ccc(S(=O)(=O)N2CCOCC2)s1)N1CCN(S(=O)(=O)c2cccc(F)c2)CC1	-3	3	·	·	0	·
CCCCn1c(SCC(=O)Nc2cc(C)on2)nc2cc(S(N)(=O)=O)ccc21	-2	6	7	-18	-17	·
CCn1c(COc2ccc(Cl)cc2)nnc1SCC(=O)Nc1ccccc1-c1ccccc1	·	19	·	·	·	·
COc1cc(-c2csc(N3CCC(C(N)=O)CC3)n2)cc(OC)c1OC	·	-27	·	·	·	·
COc1cc(C(=O)OCC(=O)Nc2sccc2C(N)=O)cc(OC)c1OC	1	7	54*	-44	9	24
SMILES	GalR3 antag	NR2F2 inh	Jurkat NFkB inh	697 NFkB inh	Gli-Sufu antag	Jurkat NFkB conf
CSc1nnc2sc3cc(C)ccc3n12	-2	-22	·	·	·	·
CC(COc1ccc(S(C)(=O)=O)cc1)CN1CCC(C(O)(c2ccccc2)c2ccccc2)CC1 (stereo not given)	·	-2	·	·	·	·
O=C(Nc1ccc(Oc2ccccc2)nc1)C1CCN(Cc2cccc(F)c2)CC1	-3	10	8	-7	21	·
COc1ccc(S(=O)(=O)NCc2ccncc2)cc1NC(=O)c1ccccc1	-5	36	30	-44	19	·
COc1cc(Nc2ccc(C)cc2)c([N+](=O)[O-])nc1[N+](=O)[O-]	1	3	58*	-52	-8	50*
Nc1c(C(=O)O)cnc2c(-c3ccc(Cl)cc3)cnn12	5	-47	-61	-144	-83	·
